A selection: hits, their analogues and other compounds. The true share with any hit is near 2.6%.
CF NFkB block: blocks PAF-induced NF-kB reporter in cystic fibrosis cells; KKLEB NF-kB-GFP reporter, GFP fluorescence overnight; inhibition, % at 5 µM; 0.86% of 360,000 active; AID 588850;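 active = at least 50% inhibition at 5 µM, scaled per plate between neutral and stimulator controls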;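 note: PAF is a Pseudomonas aeruginosa culture filtrate used as stimulus; plate controls were PAF-stimulated DMSO wells for no effect and unstimulated DMSO wells for full effect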
KKLEB tox: counter-screen for CF NF-kB inhibitors: cytotoxicity. AID 602141. 0.36% of 360,000 active. activity change (cytotoxicity), % at 5 µM. KKLEB CF airway cells viability, ATPlite luminescence, overnight; active compounds read low; cells stimulated with P. aeruginosa culture filtrate;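 active = corrected activity change at or below -50% at 5 µM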
Shn3 3UTR inh: reduces Shn3 3'UTR luciferase signal in osteoblasts | Clone20 osteoblast Shn3 3'UTR firefly luciferase, 24 h | inhibition, % at 12.5 µM | 0.52% of 360,000 active | AID 588674;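 active = mean inhibition of at least 75% with every replicate also reaching 75%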;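 note: 0% = median of neutral control wells and 100% = pilot-screen positive control compound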
Peg3 prom inh: Peg3 promoter activity inhibition; 1.7% of 360,000 active; HeLa PEG-Prom luciferase reporter, luminescence, overnight; inhibition, % at 20 µM;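 active = inhibition of at least 50% at 20 µM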
HIF-2a block: blocks HIF-2a reporter activity. 0.72% of 360,000 active. 786-0 RCC cells HIF-2a reporter, luciferase luminescence, overnight. inhibition, % at 18.8 µM;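 active = inhibition of the luminescence signal of 40% or more relative to plate controls, in a single-dose primary screen at 18.75 µM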
CF NFkB inh conf: CF NF-kB inhibition confirmation, single concentration | inhibition, % at 5 µM | 64% of 1,300 active | KKLEB CF airway cells, PAF-induced NF-kB-GFP fluorescence, overnight | shares compounds with CF NFkB block | AID 602472; in the data active = inhibition above about 40%;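 note: stimulus PAF is a Pseudomonas aeruginosa filtrate and not platelet activating factor; plate controls were DMSO wells with stimulus for no effect and unstimulated DMSO wells for full effect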
Active calls of the source: *; x = no result given; ! = not confirmed by another sample.

SMILES	CF NFkB block	KKLEB tox	Shn3 3UTR inh	Peg3 prom inh	HIF-2a block	CF NFkB inh conf
COc1ccccc1Cc1c(-c2cccc(Br)c2)nc2c(C)cc(Br)cn12	55*	-6	-9	-24	-173	5
CC(=O)C1CCC2C3CCC4=CC(=O)CC[C@]4(C)[C@@]3(F)C(O)C[C@]12C (stereo partly specified)	56*	26	11	12	27	-50
CC1C(=O)N(Cc2cn(Cc3ccco3)nn2)CCS(=O)(=O)N1Cc1ccc(-c2ccc(Cl)c(Cl)c2)cc1 (stereo unspecified)	65*	5	14	21	-21	28
O=C(c1c[nH]c2ccccc12)C(Cl)c1ccccc1 (stereo unspecified)	63*	-33	17	10	-30	42*
CCC(C)NC(=O)c1cn(CC)c2cc(N3CCN(C(=O)c4ccco4)CC3)c(F)cc2c1=O (stereo unspecified)	12	-12	13	36	31	x
COc1cc(-c2nnc(NC(=O)CCS(=O)(=O)c3ccc(F)cc3)o2)cc(OC)c1OC	54*	-30	-25	-10	-3	34
O=C(NN=Cc1cc(Br)c(O)c(Br)c1)c1ccccc1NS(=O)(=O)c1cccs1	-5	-4	56	1	4	x
COc1cc(C(=O)Nc2nnc(CC(=O)NCc3ccccc3)s2)cc(OC)c1OC	8	-13	-7	9	12	x
Cc1ccc(S(=O)(=O)N(C)C)cc1NC(=O)C(C)N(C)CCOc1ccc(Cl)cc1 (stereo unspecified)	-6	-8	24	16	17	x
CNC(=S)NNC(=O)c1ccccc1F	-3	-7	-9	-5	4	x
CC(C)C[C@H]1CNC(=S)N1C[C@H]1CCCN1C[C@H](Cc1ccccc1)N1C[C@H](Cc2ccc(O)cc2)N(CCc2ccccc2)C1=S	66*	-11	-4	12	-14	31
CCOc1ccccc1C(=O)N/N=C/c1coc2ccc(C)cc2c1=O	71*	-31	0	7	23	13
Cc1ccc(C(N)=Nc2ccccc2)cc1	-13	-6	2	-20	-54	x
CC(=O)Nc1ccc(C(=O)N/N=C/c2cc(Br)cc(Br)c2O)cc1	28	-10	7	27	-1	x
COC(=O)c1ccc(C2c3c(oc4ccc(Cl)cc4c3=O)C(=O)N2CCN2CCOCC2)cc1 (stereo unspecified)	25	-15	2	-1	2	x
COc1ccccc1NC(=O)COC(=O)CCn1c(C)csc1=O	20	9	2	-10	11	x
C=CCn1c(Oc2ccccc2F)nc2c1c(=O)n(C)c(=O)n2C	57*	-16	8	10	22	64*
COc1ccc2nc(N3CCCCC3)c(/C=C3\SC(=S)NC3=O)cc2c1	47	-40	-20	37	-17	x
Cc1ccnc(NC(=O)CSc2cc(=O)n(C)c3ccccc23)c1	88*	-26	9	70*	-264	52*
Cc1ccc(C(=O)COc2cc(O)c3c(=O)cc(-c4ccccc4)oc3c2)cc1	69*	-44	19	9	20	43*
O=C(c1[nH]c(C(F)(F)F)nc1-c1ccccc1)N1CCN(c2c(Cl)cncc2Cl)CC1	64*	-8	-2	12	-1	57*
Cc1cc(C)n(C(=O)c2ccc(C)c(S(=O)(=O)N3CCCC3)c2)n1	-5	10	-2	18	2	x
COc1ccc(S(=O)(=O)N2c3ccc(F)cc3CCC2C)cc1 (stereo unspecified)	50*	-5	-14	8	20	83*
Cc1ccc(NC(=O)CCNS(=O)(=O)c2ccc3[nH]c(=O)oc3c2)cc1N(C)C	6	0	10	-8	8	x
COc1ccc(S(=O)(=O)c2c(O)c3ccc(C(=O)Nc4ccccc4Cl)cc3[nH]c2=O)cc1	76*	-19	-8	6	5	69*
SMILES	CF NFkB block	KKLEB tox	Shn3 3UTR inh	Peg3 prom inh	HIF-2a block	CF NFkB inh conf
Cc1noc(C)c1S(=O)(=O)N1CCCC(C(=O)c2cccc(OC(C)C)c2)C1 (stereo unspecified)	0	2	34	20	23	x
Cc1nc(N2CCN(C)CC2)c2sc(=S)n(-c3ccccc3)c2n1	-11	4	-11	-37	-108	x
CCC/C=C/c1ccc(CN2C(C(C)C)C(=O)N(Cc3cn(Cc4ccco4)nn3)CCS2(=O)=O)cc1 (stereo unspecified)	52*	8	3	21	-35	45*
Cc1ccc(NC(=O)Nc2nnc(-c3ccncc3)s2)cc1C	90*	-30	-11	-139	-152	77*
CC(C)Cc1nc2oc3c(NCC(C)O)ncnc3c2c2c1CCCC2 (stereo unspecified)	31	-35	2	14	9	x
C[C@@H]1CN([C@H](C)CO)C(=O)c2cc(NC(=O)Nc3ccc(C(F)(F)F)cc3)ccc2O[C@H]1CN(C)S(=O)(=O)c1ccccc1	57*	14	8	12	22	57*
CC1(C)CC(=O)C=C(NCc2ccc(C(=O)O)cc2)C1	7	3	-11	-2	5	x
CCc1cc2cc3c(cc2nc1SCC(=O)Nc1cc(C)on1)OCO3	55*	-42	x	34	0	43*
CCC(=O)Nc1ccc(C(=O)NNC(=O)c2cc(OC)c(OC)c(OC)c2)cc1	3	-6	4	14	-4	x
O=[N+]([O-])c1ccc(Oc2ccc(F)cc2)c2ccncc12	59*	-24	12	21	39	63*
Cc1cccc(S(=O)(=O)NC(=O)C2(C)CCN2C(=O)c2ccccc2CCc2ccccc2)c1 (stereo unspecified)	-19	1	16	6	8	x
Cc1ccnc(Nc2nc(-c3sc(C)nc3C)cs2)c1	55*	-17	-21	4	-396	91*
O=C(CSC1=NS(=O)(=O)c2cc(F)ccc2N1)NCCc1ccccc1	30	-10	-9	3	13	x
COc1cccc(C(=O)N2C(C(C)C)COc3cc(Br)ccc3S2(=O)=O)c1 (stereo unspecified)	50*	27	-11	41	-34	55*
O=C(c1cccc(NS(=O)(=O)c2ccc(F)c(F)c2)c1)N1CCN(C(c2ccccc2)c2ccccc2)CC1	50*	2	25	22	18	-4
CCOC(=O)C1(C(=O)OCC)COC(=O)C1CN1Cc2cc3ccccc3nc2C1 (stereo unspecified)	69*	-2	-8	17	24	74*
Cc1cccc(C(=O)N2[C@@H](C(C)C)COc3cc(Br)ccc3S2(=O)=O)c1	61*	8	-18	57*	-46	59*
CC(O)(c1ccc(F)c(F)c1)c1nc(-c2cc(F)cc(F)c2)cs1 (stereo unspecified)	-12	12	29	16	-1	x
COc1cccc(-c2sc3ccccc3c2-c2ccc(OCCN3CCCC3)cc2)c1	54*	-28	48	100*	-5	31
CCOC(=O)c1[nH]c2c(c1C)C(=O)CC(c1ccco1)C2 (stereo unspecified)	57*	-19	11	-27	10	80*
CC1CCCN(C(=O)c2ccc(Cl)c(S(=O)(=O)N3CCCCCC3)c2)C1 (stereo unspecified)	12	-6	-7	-119	-127	x
O=C(NCCCn1ccnc1)/C(=C\c1cccnc1)NC(=O)c1cccc(Br)c1	2	9	1	39	10	x
COc1ccc(-c2csc3ncnc(N4CCN(c5ccccc5OC)CC4)c23)cc1	16	-7	-19	37	14	x
CC(C)Cn1c(C(C)C)nc([N+](=O)[O-])c1S(=O)(=O)c1ccc(F)cc1	58*	-36	19	34	37	5
Nc1ncnc(NCc2ccc(F)cc2)c1[N+](=O)[O-]	64*	-24	5	-6	8	64*

Screening results as filed in PubChem.
